Reference: PubChem BioAssay AID1159580 (chemical genetic matrix, 2015)
The whole screen tested about 5,500 compounds, of which about 2,000 (36%) were called active. Not shown: some 18% with an inconclusive outcome. Rule as the data show it: active = normalized growth mostly below about 0.91 (no sharp cut-off); inconclusive = no clear call, values can overlap the other calls; inactive = mostly above about 0.92. The list shows a part of the results.

Assay: chemical genetic growth profiling, strain panel (AID 1159580);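 also: tested at 20 µM; growth read once vehicle control cultures reached saturation at 30 °C; 1 = growth at the plate median or of vehicle wells; lower values mean less growth of the strain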
Conditions: S. cerevisiae deletion strains, growth OD
[1] = locus YDL101C, strain DUN1, active compounds read low
[2] = locus YHR030C, strain SLT2, active compounds read low
[3] = locus YHR079C, strain IRE1, active compounds read low
[4] = locus YJL095W, strain BCK1, active compounds read low
[5] = locus YJR066W, strain TOR1, active compounds read low
[6] = locus YLR113W, strain HOG1, active compounds read low
[7] = locus YNL183C, strain NPR1, active compounds read low
[8] = locus YOR231W, strain MKK1, active compounds read low
[9] = locus YPL256C, strain CLN2, active compounds read low

Measured: normalized growth

Cc1nn(C)c(C(=O)Sc2ccc(OC(F)(F)F)cc2)c1[N+](=O)[O-]
active: [2] 1.25 [resistant] | [6] 0.834
inactive: locus YAR019C, strain CDC15, active compounds read low 0.977 | locus YBL105C, strain PKC1, active compounds read low 0.974 | locus YBR135W, strain CKS1, active compounds read low 0.969 | locus YBR136W, strain MEC1, active compounds read low 0.984 | locus YBR160W, strain CDC28, active compounds read low 0.977 | locus YDL017W, strain CDC7, active compounds read low 0.977 | locus YDL028C, strain MPS1, active compounds read low 0.985 | [1] 0.978 | locus YDL108W, strain KIN28, active compounds read low 0.98 | locus YDL132W, strain cdc53, active compounds read low 0.952 | locus YDL214C, strain PRR2, active compounds read low 0.946 | locus YDR052C, strain DBF4, active compounds read low 0.983 | locus YDR054C, strain cdc34, active compounds read low 0.952 | locus YDR226W, strain ADK1, active compounds read low 0.982 | locus YDR477W, strain SNF1, active compounds read low 0.993 | locus YER123W, strain YCK3, active compounds read low 0.895 | locus YER133W, strain GLC7, active compounds read low 1 | locus YFL009W, strain cdc4, active compounds read low 0.965 | locus YFL029C, strain CAK1, active compounds read low 0.978 | locus YFR003C, strain YPI1, active compounds read low 0.978 | locus YFR019W, strain FAB1, active compounds read low 0.972 | locus YFR028C, strain CDC14, active compounds read low 0.987 | locus YGR040W, strain KSS1, active compounds read low 1.03 | locus YGR052W, strain FMP48, active compounds read low 0.988 | locus YGR092W, strain DBF2, active compounds read low 0.939 | [3] 0.977 | locus YHR082C, strain KSP1, active compounds read low 0.947 | locus YHR205W, strain SCH9, active compounds read low 0.611 | locus YIL147C, strain SLN1, active compounds read low 0.985 | [4] 0.947 | locus YJL128C, strain PBS2, active compounds read low 0.87 | locus YJL157C, strain FAR1, active compounds read low 0.978 | locus YJR016C, strain ILV3, active compounds read low 0.977 | locus YJR066W, strain TOR1 (second series), active compounds read low 1.02 | [5] 0.936 | locus YKL048C, strain ELM1, active compounds read low 0.989 | locus YKL067W, strain YNK1, active compounds read low 0.96 | locus YKL101W, strain HSL1, active compounds read low 0.985 | locus YKL193C, strain SDS22, active compounds read low 0.975 | locus YKL203C, strain TOR2, active compounds read low 1.13 | locus YLR133W, strain CKI1, active compounds read low 0.949 | locus YLR403W, strain SFP1, active compounds read low 0.99 | locus YML070W, strain DAK1, active compounds read low 0.959 | locus YMR001C, strain CDC5, active compounds read low 0.979 | locus YMR205C, strain PFK2 (second series), active compounds read low 0.965 | locus YMR277W, strain FCP1, active compounds read low 0.968 | locus YNL006W, strain LST8, active compounds read low 0.974 | locus YNL020C, strain ARK1, active compounds read low 0.95 | locus YNL161W, strain CBK1, active compounds read low 0.98 | [7] 1.04 | locus YNL207W, strain RIO2, active compounds read low 0.989 | locus YNL222W, strain SSU72, active compounds read low 0.976 | locus YNL307C, strain MCK1 (second series), active compounds read low 0.918 | locus YOL078W, strain AVO1, active compounds read low 0.972 | locus YOL136C, strain PFK27, active compounds read low 0.935 | locus YOR061W, strain CKA2, active compounds read low 0.95 | locus YOR119C, strain RIO1, active compounds read low 1.11 | [8] 0.884 | locus YOR329C, strain SCD5, active compounds read low 0.982 | locus YPL031C, strain PHO85, active compounds read low 1.01 | locus YPL153C, strain RAD53, active compounds read low 1.03 | locus YPL204W, strain HRR25, active compounds read low 1.06 | locus YPL209C, strain IPL1, active compounds read low 0.981 | [9] 0.952 | locus YPR025C, strain CCL1, active compounds read low 0.981 | locus YPR106W, strain ISR1, active compounds read low 0.959 | locus YPR111W, strain DBF20, active compounds read low 0.932 | strain NNK1, active compounds read low 0.955 | strain TSCII, active compounds read low 0.982

Cc1nn(C)c(C)c1[N+](=O)[O-]
inactive: locus YAL013W, strain DEP1, active compounds read low 0.996 | locus YBR229C, strain ROT2, active compounds read low 1.03 | [1] 0.992 | locus YDL134C, strain PPH21, active compounds read low 1 | locus YDR150W, strain NUM1, active compounds read low 0.939 | locus YEL061C, strain CIN8, active compounds read low 1 | locus YGR078C, strain PAC10, active compounds read low 0.999 | locus YGR229C, strain SMI1, active compounds read low 1.01 | [2] 1.01 | locus YHR087W, strain rtc3, active compounds read low 1.02 | locus YJR043C, strain POL32, active compounds read low 0.997 | locus YJR075W, strain HOC1, active compounds read low 0.988 | locus YKL190W, strain CNB1, active compounds read low 1 | locus YLR039C, strain RIC1, active compounds read low 0.998 | locus YLR058C, strain SHM2 (second series), active compounds read low 1.01 | locus YLR085C, strain ARP6, active compounds read low 1.02 | locus YLR262C, strain YPT6, active compounds read low 0.993 | locus YML094W, strain GIM5, active compounds read low 0.994 | locus YMR219W, strain ESC1, active compounds read low 1.02 | locus YMR307W, strain GAS1, active compounds read low 0.994 | locus YNL128W, strain TEP1, active compounds read low 1.01 | locus YNL153C, strain GIM3, active compounds read low 1 | locus YNL298W, strain CLA4 (second series), active compounds read low 1.01 | locus YNL322C, strain KRE1, active compounds read low 0.996 | locus YNR030W, strain Alg12, active compounds read low 1.02 | locus YOL006C, strain TOP1, active compounds read low 1.05 | locus YPL055C, strain LGE1, active compounds read low 0.867 | locus YPL241C, strain CIN2, active compounds read low 1 | locus YPR135W, strain CTF4, active compounds read low 1.03

OC[C@@H](O)[C@@H](O)[C@H](O)[C@@H](O)CO
inactive: [2] 0.986 | [3] 0.96 | [4] 0.992 | [5] 0.946 | [6] 0.989 | [7] 0.947 | [8] 0.989 | [9] 1.01

CCCc1cc(C(N)=S)ccn1
inactive: locus YAL021C, strain ccr4, active compounds read low 0.966 | locus YAL026C, strain drs2, active compounds read low 0.982 | locus YAL030W, strain snc1, active compounds read low 0.985 | locus YBL061C, strain skt5, active compounds read low 0.975 | locus YBR009C, strain hhf1, active compounds read low 0.939 | locus YBR023C, strain chs3, active compounds read low 0.963 | locus YBR171W, strain sec66, active compounds read low 0.955 | locus YBR231C, strain swc5, active compounds read low 0.981 | locus YBR279W, strain paf1, active compounds read low 0.97 | locus YCL011C, strain gbp2, active compounds read low 0.974 | locus YCL016C, strain dcc1, active compounds read low 0.985 | locus YCL069W, strain vba3, active compounds read low 0.963 | locus YCR088W, strain abp1, active compounds read low 0.966 | locus YDL005C, strain med2, active compounds read low 0.959 | locus YDL040C, strain nat1, active compounds read low 0.964 | locus YDR001C, strain nth1, active compounds read low 0.971 | locus YDR069C, strain doa4, active compounds read low 0.95 | locus YDR137W, strain rgp1, active compounds read low 0.976 | locus YDR159W, strain sac3, active compounds read low 0.89 | locus YDR195W, strain ref2 0.976 | locus YDR297W, strain sur2, active compounds read low 0.975 | locus YDR334W, strain swr1, active compounds read low 0.929 | locus YDR335W, strain msn5, active compounds read low 0.961 | locus YDR392W, strain spt3, active compounds read low 0.886 | locus YEL003W, strain gim4, active compounds read low 0.972 | locus YEL037C, strain rad23, active compounds read low 0.964 | locus YEL061C, strain CIN8 (second series), active compounds read low 0.96 | locus YER015W, strain faa2, active compounds read low 0.978 | locus YER016W, strain bim1, active compounds read low 0.988 | locus YER111C, strain swi4, active compounds read low 0.988 | locus YER155C, strain BEM2 (second series), active compounds read low 0.958 | locus YFR010W, strain ubp6, active compounds read low 0.948 | locus YGL167C, strain pmr1, active compounds read low 0.939 | locus YGL173C, strain kem1, active compounds read low 0.966 | locus YGL227W, strain vid30, active compounds read low 0.974 | locus YGL240W, strain doc1, active compounds read low 0.953 | locus YGL253W, strain hxk2, active compounds read low 0.952 | locus YHR013C, strain ard1, active compounds read low 0.954 | locus YHR027C, strain rpn1, active compounds read low 0.967 | [2] 1.01 | [3] 1.02 | locus YHR142W, strain chs7, active compounds read low 0.981 | locus YJL092W, strain hpr5, active compounds read low 0.971 | locus YJL095W, strain BCK1 (second series), active compounds read low 0.978 | [4] 1.02 | locus YJL115W, strain asf1, active compounds read low 0.948 | locus YJL129C, strain trk1, active compounds read low 0.981 | locus YJL154C, strain vps35, active compounds read low 0.96 | locus YJL164C, strain tpk1, active compounds read low 0.971 | locus YJL166W, strain qcr8, active compounds read low 0.95 | [5] 0.925 | locus YKL160W, strain elf1, active compounds read low 0.989 | locus YKR026C, strain gcn3, active compounds read low 0.942 | locus YKR091W, strain srl3, active compounds read low 0.96 | locus YLL001W, strain dnm1, active compounds read low 0.954 | locus YLL026W, active compounds read low 0.985 | locus YLL041C, strain sdh2, active compounds read low 0.964 | locus YLR027C, strain aat2, active compounds read low 0.98 | [6] 0.997 | locus YLR221C, strain rsa3, active compounds read low 0.956 | locus YLR258W, strain gsy2, active compounds read low 0.966 | locus YLR262C, strain YPT6 (second series), active compounds read low 0.943 | locus YLR320W, strain mms22, active compounds read low 0.937 | locus YLR342W, strain FKS1, active compounds read low 0.981 | locus YLR357W, strain rsc2, active compounds read low 0.888 | locus YLR370C, strain arc18, active compounds read low 0.955 | locus YLR384C, strain iki3, active compounds read low 0.971 | locus YML120C, strain ndi1, active compounds read low 0.964 | locus YMR058W, strain fet3, active compounds read low 0.981 | locus YMR125W, strain sto1, active compounds read low 0.918 | locus YMR129W, active compounds read low 0.961 | locus YMR205C, strain PFK2, active compounds read low 0.955 | locus YMR231W, strain pep5, active compounds read low 0.967 | locus YNL071W, strain lat1, active compounds read low 0.958 | [7] 0.942 | locus YNL209W, strain ssb2, active compounds read low 0.955 | locus YNL248C, strain rpa49, active compounds read low 0.925 | locus YNL322C, strain KRE1 (second series), active compounds read low 0.966 | locus YNR049C, strain mso1, active compounds read low 0.948 | locus YOR001W, strain rrp6, active compounds read low 0.938 | locus YOR070C, strain gyp1, active compounds read low 0.98 | locus YOR080W, strain dia2, active compounds read low 0.942 | locus YOR083W, strain WHI5, active compounds read low 0.946 | locus YOR106W, strain vam3, active compounds read low 0.983 | [8] 1 | locus YOR265W, strain rbl2, active compounds read low 0.978 | locus YOR270C, strain vph1, active compounds read low 0.931 | locus YOR290C, strain snf2, active compounds read low 0.989 | locus YPL051W, strain arl3, active compounds read low 0.989 | locus YPL078C, strain atp4, active compounds read low 0.991 | locus YPL106C, strain sse1, active compounds read low 0.956 | locus YPL240C, strain hsp82, active compounds read low 0.976 | [9] 1.01
